These results are taken from PubChem BioAssay (NCI).

SMILES strings stand for the structures. The panel holds about 83,000 compounds, 20% with a hit somewhere; the sample as a whole holds those more often.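 Cell lines were cultured in 96-well plates, exposed to a single compound concentration, and assessed for percent growth 48 hours later.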 Values without a mark were called inactive. Active and inactive are the calls of the source. The calls were made as follows: active = growth percent below 10; inactive = the rest.

Test systems include NCI-H23 lung; NCI-H226 lung; NCI-H322M lung; HOP-62 NSCLC; NCI-H460 lung; HOP-92 NSCLC; NCI-H522 lung; A549/ATCC NSCLC; 786-0 renal; COLO 205 colon.
Holding throughout (experiment): NCI-60 one-dose screen, 48 h (100 = growth as untreated, 0 = no growth, -100 = all killed)
Conditions in all cases: 10 µM unless noted

With `C=C1C(=O)O[C@H]2[C@H]1CC/C(COC(=O)N[C@H]1C[C@H](O[C@H]3C[C@](O)(C(=O)CO)Cc4c(O)c5c(c(O)c43)C(=O)c3c(OC)cccc3C5=O)O[C@@H](C)[C@H]1O)=C\CC[C@@]1(C)O[C@@H]21`, the growth is 91.1% in the assay on NCI-H23 lung; 58.2% in the assay on NCI-H226 lung; 98.7% in the assay with NCI-H322M lung; 78.7% with HOP-62 NSCLC; 63.4% in the assay on NCI-H460 lung; -5.4% (active) in the assay on HOP-92 NSCLC. In addition, the growth with NCI-H522 lung is -50.2% (active); in the assay with A549/ATCC NSCLC it was 77.2%; in the assay with 786-0 renal it was 43.1%; with COLO 205 colon, 36.2%.

Consider `Cc1ccc(-c2csc(NC(=O)CN3CCN(c4cc5c(cc4F)c(=O)c(C(=O)O)cn5C4CC4)CC3)n2)cc1`, for which the growth in the assay with NCI-H23 lung was 4.26% (active); with NCI-H226 lung, 28.6%; in the assay on NCI-H322M lung, 12.4%; with HOP-62 NSCLC, 11.2%; with NCI-H460 lung, 14.4%; with HOP-92 NSCLC it was -16.4% (active). The growth in the assay with NCI-H522 lung was -11.7% (active); in the assay with A549/ATCC NSCLC, 3.47% (active); in the assay on 786-0 renal it was 22.6%; in the assay with COLO 205 colon it was -17.6% (active).

For `C=C(C)[C@@H]1CC[C@]2(C(=O)OC)CC[C@]3(C)[C@H](CC[C@@H]4[C@@]5(C)C/C(=C/NC(N)=S)C(=O)C(C)(C)[C@@H]5CC[C@]43C)[C@@H]12`, the growth in the assay with NCI-H23 lung is 80.4%; in the assay with NCI-H226 lung it was 86.3%; in the assay on NCI-H322M lung, 101%; in the assay with HOP-62 NSCLC, 97.5%; with NCI-H460 lung it was 88.9%; in the assay with HOP-92 NSCLC, 90.4%. Also, the growth was 88.2% in the assay on NCI-H522 lung, 76.5% in the assay on A549/ATCC NSCLC, 108% in the assay with 786-0 renal and 110% with COLO 205 colon.

For the compound `COc1ccc2nc(NC(=O)CSc3nnc4n3S(=O)(=O)c3ccccc3N4C)sc2c1`, the growth was 94.9% in the assay on NCI-H23 lung; 103% in the assay with NCI-H226 lung; 102% in the assay with NCI-H322M lung; 97.9% with HOP-62 NSCLC; 112% with NCI-H460 lung; 90.5% in the assay on HOP-92 NSCLC. The growth with NCI-H522 lung is 70.9%; in the assay with A549/ATCC NSCLC, 77.9%; with 786-0 renal, 103%; in the assay on COLO 205 colon, 138%.

On to `CC1=Nc2cnc(Nc3ccc(OCCN4CCCCC4)cc3)nc2Nc2ccccc21`, for which the growth in the assay with NCI-H23 lung is 71.5%; in the assay with NCI-H226 lung, 81.3%; in the assay with NCI-H322M lung, 42%; in the assay on HOP-62 NSCLC it was 81.4%; with NCI-H460 lung, 61.6%; in the assay on HOP-92 NSCLC, 32%. In addition, the growth was 70.7% in the assay with NCI-H522 lung, 77.2% in the assay with A549/ATCC NSCLC, 48.5% in the assay with 786-0 renal and 63.7% in the assay with COLO 205 colon.

As to `CCOC(=O)C1=NN(c2ccccc2)C(=O)/C1=C\N1C(=O)CC(=O)NC1=S`, the growth is 99% in the assay on NCI-H23 lung; 92.5% in the assay with NCI-H226 lung; 96% with NCI-H322M lung; 90.1% in the assay with HOP-62 NSCLC; 106% in the assay on NCI-H460 lung; 102% in the assay on HOP-92 NSCLC. For the same compound, the growth in the assay on NCI-H522 lung is 88.8%; with A549/ATCC NSCLC, 103%; in the assay on 786-0 renal, 106%; with COLO 205 colon, 103%.

`CCn1c(=S)[nH]c2c(=O)n(C)c(=O)n(C)c21`: the growth in the assay with NCI-H23 lung is 105%; with NCI-H226 lung, 105%; with NCI-H322M lung, 95%; in the assay with HOP-62 NSCLC, 109%; with NCI-H460 lung, 123%; in the assay on HOP-92 NSCLC, 89.8%. Besides, the growth in the assay on NCI-H522 lung is 90.3%; in the assay with A549/ATCC NSCLC, 96.3%; in the assay with 786-0 renal, 97.1%; in the assay with COLO 205 colon, 116%.

On to `O=c1c2cc(-c3ccccc3)sc2nc2sc(-c3ccccc3)nn12`, for which the growth is 98.9% in the assay with NCI-H23 lung; 104% in the assay with NCI-H226 lung; 104% in the assay with NCI-H322M lung; 102% in the assay with HOP-62 NSCLC; 100% with NCI-H460 lung; 84.3% with HOP-92 NSCLC. The growth is 95.7% with NCI-H522 lung, 91.6% in the assay with A549/ATCC NSCLC, 93% in the assay with 786-0 renal and 109% with COLO 205 colon.

For the compound `O=C1Nc2ccc(I)cc2C1=O`, the growth was 89.7% in the assay with NCI-H23 lung; 92.8% in the assay with NCI-H226 lung; 107% in the assay on NCI-H322M lung; 84.4% with HOP-62 NSCLC; 107% in the assay on NCI-H460 lung; 104% in the assay with HOP-92 NSCLC. In addition, the growth in the assay on NCI-H522 lung is 93.4%; in the assay on A549/ATCC NSCLC, 88.7%; with 786-0 renal, 109%; with COLO 205 colon it was 88.9%.

Regarding `COc1ccc(-c2nc3c(c(-c4ccccc4)nn3-c3ccccc3)c(-c3ccc(N4CCOCC4)cc3)c2C#N)cc1`, the growth was 94% in the assay with NCI-H23 lung; 102% with NCI-H226 lung; 102% in the assay with NCI-H322M lung; 104% with HOP-62 NSCLC; 97.4% in the assay on NCI-H460 lung; 99.4% with HOP-92 NSCLC. Also, the growth is 103% with NCI-H522 lung, 103% in the assay with A549/ATCC NSCLC, 82.4% with 786-0 renal and 124% with COLO 205 colon.

As to `O=C(Cn1cc(CN2C(=O)c3ccccc3S2(=O)=O)nn1)Nc1nc2ccccc2s1`, the growth in the assay with NCI-H23 lung was 103%; in the assay with NCI-H226 lung it was 105%; with NCI-H322M lung, 98.2%; with HOP-62 NSCLC, 89.5%; with NCI-H460 lung, 105%; in the assay on HOP-92 NSCLC it was 100%. The growth with NCI-H522 lung is 84.2%; in the assay on A549/ATCC NSCLC it was 90.6%; in the assay on 786-0 renal it was 101%; in the assay on COLO 205 colon it was 104%.

On to `Oc1c(Cl)cc(Cl)c2ccc(Cn3cc(-c4cc(F)cc(F)c4)nn3)nc12`, for which the growth is 92.3% in the assay on NCI-H23 lung; 95.1% with NCI-H226 lung; 111% in the assay on NCI-H322M lung; 98.9% in the assay with HOP-62 NSCLC; 104% in the assay with NCI-H460 lung; 29% in the assay on HOP-92 NSCLC. Moreover, the growth in the assay with NCI-H522 lung is -38.7% (active); with A549/ATCC NSCLC it was 102%; in the assay on 786-0 renal, 95.6%; in the assay on COLO 205 colon, 70.4%.

As to `Cc1ccc(-c2nc(N3CCNCC3)c3oc(-c4ccccc4)nc3n2)cc1`, the growth in the assay on NCI-H23 lung was 35.3%; in the assay with NCI-H226 lung it was 110%; with NCI-H322M lung, -78.5% (active); with HOP-62 NSCLC, -6.18% (active); in the assay with NCI-H460 lung, -72.5% (active); in the assay with HOP-92 NSCLC, -25.6% (active). Besides, the growth is -81.8% (active) in the assay with NCI-H522 lung, 3.88% (active) in the assay on A549/ATCC NSCLC, -87.8% (active) in the assay on 786-0 renal and -91.1% (active) in the assay with COLO 205 colon.
